Results filed as inconclusive are left out. A number with no mark means an inactive call. Calls come from the whole dose curve; as a rule, active = well fitted activation curve with a large enough effect; inconclusive = small, poorly fitted or top-dose-only effect; inactive = flat fitted curve, though single readings scatter.
Test: Primary redox qHTS assay for identification of artifact compounds. (AID 1845223)
Details: Amplex Red/HRP redox cycling with DTT, fluorescence; series mostly up to 53.8 µM; redox activity (% of DA3003): at the top concentration
Source text: PI: Alexander Tropsha Ph.D.
UNC Eshelman School of Pharmacy
University of North Carolina, Chapel Hill, North Carolina
Hits from high-throughput screening (HTS) of chemical libraries are often false positives due to their interference with the assay detection technology. In response to this problem, we generated the largest publicly available library of chemical liabilities and developed a free webtool to predict HTS artifacts, both of which are described herein. More specifically, we generated, curated, and integrated HTS datasets for thiol reactivity, redox activity, and luciferase (firefly and nano) activity. Using these curated datasets, we developed and validated several Quantitative Structure-Interference Relationship (QSIR) models to predict nuisance behavior. […] These models were employed for virtual profiling of the National Center for Advancing Translational Science's (NCATS) in-house library, and 256 compounds for each assay were selected for the experimental validation of nuisance behavior. The BA for these external predictions ranged from 58 to 78% for compounds within the applicability domains of the models. […] The models developed in this study, along with aggregation models previously developed by our group (SCAM Detective) were implemented in "Liability Predictor," an online tool which may be used as part of chemical library design or for triaging HTS hits. Both the models and the curated datasets are publicly available at https://liability.mml.unc.edu/.
SEQUENCE No. (e.g., 1, 2, 3, etc.); […] (e.g., Cells, Incubation, Reagent, etc.); VALUE; DESCRIPTION.
1; Reagent; 3 uL; Amplex Red and HRP mixture.
2; Compounds and control; 16 nL; Kalypsis pin tool (Wako USA) equipped with a 1536-well pin head. […]
6; Detection; Fluorescence, ViewLux microplate reader, 525 nm excitation, 598 nm emission.
NOTES (numbers refer to Sequence numbers above)
1. 3 uL of a mixture containing Amplex Red (25 uM final concentration) and horseradish peroxidase (HRP; 250 mU/mL final concentration) in assay buffer (HBSS) was dispensed into all wells of a 1536-well assay plate (solid-bottom black plate; Greiner Bio One, Monroe, NC).
2. A Wako Pin-tool (Wako Automation, Richmond, VA) was used to transfer 16 nL of compounds (consisting of 7-plates in qHTS format, final concentration range 18.3 nM to 114 uM) or control DA3003 (final concentration range 1.22 nM to 40 uM).
3. 15 min. incubation at room temperature protected from light.
4. 1 uL of DTT (prepared fresh; final concentration 250 uM) was dispensed for a final assay volume of 4 uL.
5. Plates were centrifuged (121xg, 15 seconds) and incubated for 30 minutes at room temperature protected from light.
6. Samples were read for fluorescence (Ex/Em = 525(20)/598(25) nm) on a ViewLux CCD imager (PerkinElmer). Data were normalized to DMSO (0% activity) and DA3003 (10 uM final concentration; 100% activity) and the resulting percent inhibition data were fitted to a 4-parameter Hill equation using NCATS in-house software.

Row | Structure (SMILES) | redox activity (% of DA3003)
1 | O=C(C[C@@H]1NCCC[C@H]1O)Cn1cnc2ccccc2c1=O | -0.284%
2 | C/C=C1/CN2CC[C@]34C(=Nc5ccc(OC)cc53)C2C[C@@H]1C4(CO)C(=O)OC (stereo not given in full) | -8.77%
3 | CC(=O)O[C@H]1C[C@]2(O)[C@@H]3CC[C@@H]4C[C@@H](O)CC[C@]4(C)[C@H]3CC[C@]2(C)[C@H]1c1ccc(=O)oc1 | 10.4%
4 | NC(=O)c1ncn2c1CN=C(c1ccccc1Br)c1cc(F)ccc1-2 | -3.84%
5 | CC1(C)C(=O)N(c2ccc(C#N)c(C(F)(F)F)c2)C(=S)N1c1ccc(C(N)=O)c(F)c1 | -1.94%
6 | Cc1cccc(NC(=O)c2ccc(C(F)(F)F)cc2C(=O)O)n1 | 0.681%
7 | CN(Cc1cccc(-c2ccncc2)c1)C(=O)Oc1ccc(-c2ccc(C(N)=O)cc2)cc1 | -1.61%
8 | Cc1c(N2C(=O)[C@@H]3[C@H](O)CCN3C2=O)ccc(C#N)c1Cl | -0.855%
9 | CN1CCC2=C(C1)c1ccccc1Cc1ccccc12 | -3.53%
10 | COc1cc2c(cc1O)C1(C)CCC(O)C(C)(C)C1CC2=O (stereo not given) | -0.995%
11 | CC(=O)N1N=C(c2ccc(N)cc2)c2cc3c(cc2C[C@H]1C)OCO3 | -4.37%
12 | Cc1c(Cl)c(OCC(=O)N2CCN(C)CC2)nc2sc(C(=O)NC3CC3)c(N)c12 | 6.07%
13 | C=C(CO)[C@@]12O[C@@H]1[C@@]1(C)C(=CC2=O)CC[C@@H](O)[C@@H]1C | -14.9%
14 | NNC(=O)c1nn(Cc2ccc(Cl)cc2Cl)c2ccccc12 | -2.23%
15 | CC(=O)NCCCOc1ccc(C(=O)N2CCC(N3C(=O)CCc4ccccc43)CC2)cc1 | 13.3%
16 | C[C@H](CCC(=O)O)C[C@H](C)C[C@H](C)C(=O)/C=C(\O)[C@H](C)C[C@H](C)C/C=C/[C@@H](C)[C@@H](O)[C@@H](C)[C@@H](O)C[C@@H]1CC[C@@](C)([C@H]2CC[C@@](C)([C@@H](C)O)O2)O1 | 0.562% [at 25.6 µM]
17 | COc1cccc(NCC(F)Cn2c3ccc(Br)cc3c3cc(Br)ccc32)c1 (stereo not given) | -6.06%
18 | COC(=O)C12C(=O)C(C)(O)C(=O)C1(C)C(C)=CC1C34CCC(OC3=O)C(C)(C)C4CCC12C (stereo not given) | -15.3% [at 25.6 µM]
19 | CO[C@H]1[C@@H](O)[C@@H](C)O[C@@H](O[C@@H]2C=C3C(OC(C)=O)CC4(O)C(CC[C@]5(C)[C@@H](C6=CC(=O)OC6)CC[C@]45O)[C@@]3(C)CC2)[C@@H]1O (stereo not given in full) | 17% [at 25.6 µM]
20 | CN1C(=O)N(c2ccc(C#N)c(C(F)(F)F)c2)C(=O)[C@@]1(CO)c1ccccc1 | 3.59%

Row | Structure (SMILES) | redox activity (% of DA3003)
21 | CC(=O)O[C@H]1CN2CCC1CC2 | -2.69%
22 | C[C@@H]1O[C@@H](O[C@H]2CC[C@@]3(C)C(CC[C@@H]4C3CC[C@]3(C)[C@@H](C5=CC(=O)OC5)CC[C@]43O)C2)[C@H](O)[C@H](O)[C@H]1O (stereo not given in full) | 19.9% [at 25.6 µM]
23 | C=C1[C@@H](C)C2[C@H](Cc3ccccc3)NC(=O)[C@@]23C(/C=C/C[C@H](C)C[C@@](C)(O)/C=C/[C@@H]3OC(C)=O)[C@@H]1O (stereo not given in full) | 10%
24 | Cc1ccc2c(c1)[C@H]1CN(C)CC[C@H]1N2C(=O)CSc1nnnn1-c1ccc(Cl)cc1 | 13.4%
25 | N#CC(O[C@@H]1O[C@H](CO)[C@@H](O)[C@H](O)[C@H]1O)c1ccccc1 (stereo not given in full) | -16.3%
26 | N#Cc1ccccc1-c1cc(-c2ccccn2)cn(-c2ccccc2)c1=O | -3.77%
27 | Nc1ncnc2c1ncn2[C@@H]1O[C@@H]2COP(O)(=S)O[C@H]2[C@H]1O (stereo not given in full) | -10% [at 11.5 µM]
28 | CC1=CC(=O)[C@@H](O)[C@@]2(C)C1C[C@H]1OC(=O)[C@H](O)[C@@]3(O)[C@@H](C)[C@@H](O)[C@H](O)C2[C@@]13C (stereo not given in full) | -16.7%
29 | C[C@@]1(CO)[C@H](O)CC[C@@]2(C)[C@H]1CC[C@H]1C[C@@H]3C[C@@]12CC[C@]3(O)CO | 12.1%
30 | CC[C@H]1/C=C\C=C/C[C@@H](C)[C@H](O)[C@@](C)(O)C(=O)[C@@H](C)[C@H](O)[C@@H](C)C(=O)[C@@H](C)[C@H](O)[C@@H](C)/C=C\C(=O)O[C@@H]2[C@H](C)[C@H](CC1)O[C@]1(CC[C@H](C)[C@H](C[C@@H](C)O)O1)[C@H]2C | 2.81%
31 | CN(CC[C@H](N)CC(=O)N[C@H]1C=C[C@@H](n2ccc(N)nc2=O)O[C@@H]1C(=O)O)C(=N)N | -9.15% [at 11.5 µM]
32 | CCCCCn1cc(C(=O)Cc2ccccc2OC)c2ccccc21 | -2.68%
33 | C[C@]12CC[C@H](O)C[C@@H]1CC[C@@H]1[C@@H]2CC[C@]2(C)C(=O)CC[C@@H]12 | -0.29%
34 | Oc1ccc2c3c1O[C@H]1c4[nH]c5c(N=C=S)cccc5c4C[C@@]4(O)[C@@H](C2)N(CC2CC2)CC[C@]314 | 16.3%
35 | Cc1cccc(NC(=O)NC2N=C(c3ccccc3)c3ccccc3N(CC(=O)c3ccccc3C)C2=O)c1 (stereo not given) | 0.327%
36 | O=C(NCCN1CCC2(CC1)C(=O)NCN2c1cccc(F)c1)c1ccc2ccccc2c1 | 19.1%
37 | COC(=O)CC1CC2(C(=O)c3c(O)cccc3C2(O)C(=O)OC)C(C)O1 (stereo not given) | 9.88%
38 | C=C[C@H]1CN2CCC1C[C@H]2[C@H](O)c1ccnc2ccccc12 (stereo not given in full) | -0.181%
39 | FC(F)(F)c1ccc(N2CCNCC2)nc1Cl | -7.12%
40 | c1cncc(OC[C@@H]2CCN2)c1 | -6.4%

— PubChem BioAssay (NCATS)
